Measured values taken from PubChem BioAssay.
Results filed as inconclusive are left out. The source made the active and inactive calls. Unless noted, how the calls were made is not given here.

Legend:
[1] = hESC survival regulators, cell-based (AID 493140); settings: human embryonic stem cell survival screen; stronger effect = higher value;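 further: cells exposed to compounds for four days before counting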
[2] = growth inhibition of DIPG glioma cells, dose response, cell-based, JHH-DIPG-1, MIPE4.0, CellTiter-Glo, qHTS (AID 1347062; cut-off not given, nearly all actives have AC50 up to about 27 µM;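 on AC50: cells exposed to compound for two days before readout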); settings: JHH-DIPG-1 viability, CellTiter-Glo ATP luminescence
[3] = viability loss in pontine glioma line – cell-based, SU-DIPG-XXV, MIPE5.0, CellTiter-Glo, qHTS, dose response (AID 1347065; cut-off not given, nearly all actives have AC50 up to about 26 µM;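 further: cells exposed to compound for 48 hours before ATP readout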); settings: CellTiter-Glo ATP luminescence
[4] = SU-DIPG-VI glioma cell viability, MIPE4.0 library, CellTiter-Glo luminescence, qHTS (AID 1347066; cut-off not given, nearly all actives have AC50 up to about 30 µM;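 further: cells exposed to compound for 48 hours before readout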); settings: CellTiter-Glo ATP luminescence
[5] = phospholipid biosynthesis inhibitors in animal cells, primary screen, cell-based, LOPAC library, screen 4 (AID 1347384); settings: phospholipid biosynthesis inhibition screen, at 10 µM
[6] = system: Hepatitis C virus NS3 helicase; assay: HCV NS3 helicase inhibitors, primary screen, biochemical, fluorescence polarization, LOPAC1280 library (AID 687035; in the data active means inhibition above about 37%); settings: Purified HCV NS3 helicase, Cy5-dT15 ssDNA binding fluorescence polarization; stronger effect = higher value; concentration not given here
[7] = Cy5 fluorescence quenching or enhancement artefacts, artefact control for HCV NS3 helicase inhibitor project, biochemical, LOPAC1280 (AID 687037); settings: Cy5-DNA-NS3h complex fluorescence interference counterscreen
[8] = growth inhibition of DIPG glioma cells, dose response, cell-based, SU-DIPG-XVII, MIPE5.0, CellTiter-Glo, qHTS (AID 1347060; cut-off not given, nearly all actives have AC50 up to about 26 µM;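 on AC50: cells exposed to compound for 48 hours before viability readout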); settings: SU-DIPG-XVII viability, CellTiter-Glo ATP luminescence
[9] = growth inhibition of DIPG glioma cells, dose response, cell-based, SU-DIPG-XIII, MIPE4.0, CellTiter-Glo, qHTS (AID 1347061; cut-off not given, nearly all actives have AC50 up to about 37 µM;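 further: cells exposed to compound for 48 hours before readout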); settings: SU-DIPG-XIII viability, CellTiter-Glo ATP luminescence
[10] = growth inhibition of DIPG glioma cells, dose response, cell-based, SU-DIPG-IV, MIPE4.0, CellTiter-Glo, qHTS (AID 1347063; cut-off not given, nearly all actives have AC50 up to about 30 µM;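 further: compound exposure lasted 48 hours before the viability readout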); settings: SU-DIPG-IV viability, CellTiter-Glo ATP luminescence
[11] = SU-DIPG-XXV glioma cell viability, MIPE5.0 library, qHTS (AID 1347068; cut-off not given, nearly all actives have IC50 up to about 30 µM;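 on IC50: cells exposed to compound for 48 hours before viability readout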)
[12] = JHH-DIPG-1 glioma cell viability, MIPE5.0 library, CellTiter-Glo luminescence, qHTS (AID 1347067; cut-off not given, nearly all actives have AC50 up to about 26 µM;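 further: cells exposed to compound for 48 hours before readout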); settings: JHH-DIPG-1 glioma viability, CellTiter-Glo ATP luminescence
[13] = reducers of polyQ inclusions in PC12 cells, cell-based, NGF-treated PC12, GFPQ80 (AID 1614); settings: PC12 NGF-treated GFP-polyQ80 inclusion reduction;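 further: lower means fewer inclusions and 0 means no inclusions at all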

**Q.** For `N=C(N)c1ccc(OCCCCCOc2ccc(C(=N)N)cc2)cc1`, which survival [1] is on record?
**A.** Its survival is 0.583 (inactive).

**Q.** What about the outcome [2] of the same molecule?
**A.** Its outcome is “inactive”.

**Q.** What about the AC50 [3] of the same molecule?
**A.** The AC50 was 11.8 µM (active).

**Q.** What about the outcome [4] of the same molecule?
**A.** The outcome was “inactive”.

**Q.** What about the outcome [5] of the same molecule?
**A.** The outcome was “inactive”.

**Q.** Which results are given for `CN(C)CCCN1c2ccccc2CCc2ccc(Cl)cc21`?
**A.** survival [1]: 4.17 (inactive); inhibition [6]: -4% (inactive); fluorescence ratio (interference) [7]: 1 (inactive); outcome [8]: inactive; AC50 [9]: 0.662 µM (active); AC50 [2]: 9.35 µM (active); AC50 [10]: 18.7 µM (active); outcome [11]: inactive; outcome [5]: inactive

**Q.** For `CCCCCN=C(N)N/N=C/c1c[nH]c2ccc(OC)cc12`, which AC50 [8] is on record?
**A.** The AC50 was 13.2 µM (active).

**Q.** And the outcome [9]?
**A.** The outcome was “inactive”.

**Q.** What about the AC50 [3] of the same molecule?
**A.** The AC50 was 14.8 µM (active).

**Q.** And the outcome [4]?
**A.** The outcome was “inactive”.

**Q.** What about the outcome [11] of the same molecule?
**A.** Its outcome is “inactive”.

**Q.** Which results are given for `CC[C@H]1CN2CCc3cc(OC)c(OC)cc3[C@@H]2C[C@@H]1C[C@H]1NCCc2cc(OC)c(OC)cc21`?
**A.** inhibition [6]: 2% (inactive); fluorescence ratio (interference) [7]: 1 (inactive); AC50 [8]: 0.263 µM (active); AC50 [2]: 1.32 µM (active); AC50 [10]: 0.526 µM (active); AC50 [3]: 0.417 µM (active); AC50 [4]: 20.9 µM (active); AC50 [12]: 0.833 µM (active); IC50 [11]: 0.742 µM (active); outcome [5]: inactive

**Q.** Which survival [1] does the source give for `CC[C@H](C)C(=O)O[C@H]1C[C@@H](C)C=C2C=C[C@H](C)[C@H](CC[C@@H]3C[C@@H](O)CC(=O)O3)[C@H]21` here?
**A.** The survival was 2.08 (inactive).

**Q.** And the outcome [9]?
**A.** Its outcome is “inactive”.

**Q.** What about the outcome [3] of the same molecule?
**A.** Its outcome is “inactive”.

**Q.** What about the outcome [4] of the same molecule?
**A.** Its outcome is “inactive”.

**Q.** What about the outcome [11] of the same molecule?
**A.** The outcome was “inactive”.

**Q.** With `CC1=C(CC(=O)O)c2cc(F)ccc2/C1=C\c1ccc(S(C)=O)cc1` (centres undefined) as the molecule, how does the inclusion score [13] read?
**A.** The inclusion score was 2.

**Q.** What about the inhibition [6] of the same molecule?
**A.** Its inhibition is 1% (inactive).

**Q.** And the fluorescence ratio (interference) [7]?
**A.** Its fluorescence ratio (interference) is 1 (inactive).

**Q.** And the outcome [8]?
**A.** Its outcome is “inactive”.

**Q.** And the AC50 [9]?
**A.** Its AC50 is 20.9 µM (active).

**Q.** And the outcome [3]?
**A.** Its outcome is “inactive”.

**Q.** What about the outcome [4] of the same molecule?
**A.** Its outcome is “inactive”.

**Q.** What about the outcome [12] of the same molecule?
**A.** The outcome was “inactive”.

**Q.** What about the outcome [11] of the same molecule?
**A.** The outcome was “inactive”.

**Q.** And the outcome [5]?
**A.** The outcome was “inactive”.

**Q.** For `Cc1noc(NS(=O)(=O)c2ccc(N)cc2)c1C`, which inclusion score [13] is on record?
**A.** Its inclusion score is 2.

**Q.** And the survival [1]?
**A.** Its survival is 8.25 (inactive).

**Q.** And the outcome [9]?
**A.** Its outcome is “inactive”.

**Q.** And the outcome [2]?
**A.** Its outcome is “inactive”.

**Q.** And the outcome [10]?
**A.** The outcome was “inactive”.

**Q.** And the outcome [4]?
**A.** Its outcome is “inactive”.

**Q.** Which survival [1] does the source give for `CCC(C)(C)C(=O)O[C@H]1C[C@@H](C)C=C2C=C[C@H](C)[C@H](CC[C@@H]3C[C@@H](O)CC(=O)O3)[C@H]21` here?
**A.** Its survival is 1.17 (inactive).

**Q.** And the outcome [9]?
**A.** The outcome was “inactive”.

**Q.** And the AC50 [10]?
**A.** The AC50 was 18.7 µM (active).

**Q.** And the outcome [11]?
**A.** The outcome was “inactive”.
